# Assay outcomes: PubChem, National Center for Advancing Translational Sciences (NCATS)
# Most compounds without a hit are left out; they make up all but 0.93% or so of the library.
# TRPML1 ag – qHTS for Agonists of the Human Mucolipin Transient Receptor Potential 1 (TRPML1) | Mucolipin-1 (Homo sapiens), Q9GZU1 | TRPML1-expressing cells, Ca2+ dye fluorescence, FDSS | activation, % (test concentration not listed) | 410,000 compounds, 0.12% hits; in the data active means activation above about 50%; inconclusive means mostly about 30% to 49%; further: 0% is about no effect
#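 In this qHTS format, compounds were pin-transferred onto Ca8-dye-loaded TRPML1-DL cells induced with Tet overnight, and intracellular Ca2+ fluorescence was recorded kinetically for 110 s after a 10 s baseline. A subsequent 4uM final 54-4 (EC80) addition followed by a second 110 s read served as the antagonist phase.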
# TRPML1 inh – qHTS for Inhibitors of the Human Mucolipin Transient Receptor Potential 1 (TRPML1); TRPML1-inducible cells, Ca2+ dye fluorescence, FDSS; active compounds read low; inhibition of EC80 agonist-evoked calcium signal; Mucolipin-1 (Homo sapiens), Q9GZU1; 390,000 compounds, 0.02% hits; activity change, negative = inhibition, % (no concentration beside the values); in the data active means activity change below about -50%; inconclusive means between about -30% and that limit;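 further: stimulus is agonist 54-4 at its EC80 concentration; on the % scale 0 is the no-effect control and ±100 the full control effect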
#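 Calcium fluorescence in TRPML1-DL cells induced overnight with Tet: a 110 s read after compound pin addition, then a 110 s antagonist read after challenge with 54-4 at 4 uM final (EC80).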
# GLP1R cytotox – qHTS of GLP-1 Receptor Inverse Agonists: Cytotox Screen | Potency, µM (top dose mostly 38.3 µM), for inactives: at the highest dose activity change, negative = inhibition, most hits filed as inhibitors | HEK293 cAMP-luciferase reporter cells, luminescence, 24 h | 410,000 compounds, 0.13% hits;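 further: loss of luciferase light is scored as toxicity; potency means the concentration at half of the fitted maximal effect; on the % scale 0 is the no-effect control and ±100 the full control effect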
#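 A 23 nL compound transfer followed 12 hours of cell culture at 37 deg C; exposure then lasted 24 hr. Luciferase assay detection reagent was dispensed and plates read for luminescence after a 12 min room-temperature wait.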
# PTHR1 ag – qHTS for PTHR1 Agonists: Primary Screen | Parathyroid hormone/parathyroid hormone-related peptide receptor (Homo sapiens), Q03431 | HEK293 GP2 PTHR1 cells, GloSensor cAMP luminescence, 1 h | Potency, µM (top dose mostly 115 µM), without a hit: top-dose activation, most hits filed as activators | 410,000 compounds, 0.075% hits | AID 743266, 2014; further: potency means the concentration at half of the fitted maximal effect; nearly all actives have a fitted effect of over 55% in size
# Target sequence (Q03431 whole entry, looked up): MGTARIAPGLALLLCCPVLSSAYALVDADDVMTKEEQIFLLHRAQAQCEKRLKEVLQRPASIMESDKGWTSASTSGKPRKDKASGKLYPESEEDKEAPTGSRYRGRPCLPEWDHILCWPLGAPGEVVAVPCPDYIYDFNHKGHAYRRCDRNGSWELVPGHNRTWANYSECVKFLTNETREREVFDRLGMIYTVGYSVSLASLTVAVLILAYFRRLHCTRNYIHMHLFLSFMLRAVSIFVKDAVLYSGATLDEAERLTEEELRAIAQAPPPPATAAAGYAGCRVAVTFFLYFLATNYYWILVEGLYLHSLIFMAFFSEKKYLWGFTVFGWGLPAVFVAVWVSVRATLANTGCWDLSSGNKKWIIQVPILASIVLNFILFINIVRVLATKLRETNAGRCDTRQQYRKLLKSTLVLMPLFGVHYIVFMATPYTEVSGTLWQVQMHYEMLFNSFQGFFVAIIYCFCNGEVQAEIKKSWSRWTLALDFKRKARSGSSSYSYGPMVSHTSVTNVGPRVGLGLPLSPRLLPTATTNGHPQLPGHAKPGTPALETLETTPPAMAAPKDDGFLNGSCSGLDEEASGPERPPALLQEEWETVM
#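 HEK-293-derived GP2 cells expressing PTHR1 and a GloSensor cAMP reporter, 3,000/well, plated overnight, given luciferin plus IBMX (each 0.5 mM as added) for 1 h at 37 °C, then compound for 1 h at 37 °C. Luminescence was read after 15 min at room temperature.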
# TRHR agonist-1 – qHTS for Small Molecule Agonists and Allosteric Enhancers of Human TRH Receptor: Primary Screen for Agonists. TRHR cells, calcium flux fluo-8, FDSS agonist mode. activation, % at 2 µM. Thyrotropin-releasing hormone receptor (Homo sapiens), P34981. 360,000 compounds, 0.18% hits. AID 493084, 2011; in the data active means activation above about 30%; further: 0% is about no effect
#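 Steps: seed TRHR cells overnight; add fluo-8 no-wash Ca dye, RT 30 min–1.5 h; record 10 s baseline; pin-transfer compounds; monitor fluorescence 1 cycle/s for the agonist window. Calcium increases flag candidate agonists.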
# TRHR enhancer-1 – qHTS for Small Molecule Agonists and Allosteric Enhancers of Human TRH Receptor: Primary Screen for Enhancers; TRHR cells, fluo-8 calcium fluorescence, EC20 TRH enhancement; enhancement, % at 2 µM; 360,000 compounds, 0.66% hits; Thyrotropin-releasing hormone receptor (Homo sapiens), P34981; in the data active means enhancement above about 30%; further: 0% is about no effect
#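 Enhancer read-out: after compound pinning and an initial kinetic agonist-mode read, an EC20 of TRH (10 nM final) was injected and fluo-8 calcium signal (Ex 480/Em 530) followed at 1 s/cycle for 100 cycles in TRHR-expressing cells.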
# TRHR enhancer-2 – qHTS for Small Molecule Agonists and Allosteric Enhancers of Human TRH Receptor: Confirmation Screen for Enhancers. shares compounds with TRHR enhancer-1. TRH receptor cell assay, enhancer confirmation qHTS. activity change, negative = inhibition, % at 46.1 µM. 970 tested, under 10 active;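 further: compound effect scored on response to added TRH at EC20 of 10 nM; 0% is about no effect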
# TRHR agonist-2 – qHTS for Small Molecule Agonists and Allosteric Enhancers of Human TRH Receptor: Confirmation Screen for Agonists; 970 compounds, 8% hits; AID 493078, 2011; Potency, µM (highest dose often 46.1 µM), inactives show at the highest dose activation, actives largely listed as activators; shares compounds with TRHR enhancer-1; TRHR-expressing cells, agonist activation read-out; further: potency means the concentration at half of the fitted maximal effect; 0% is about no effect; nearly all actives have a fitted effect of over 75% in size
# * = called active by the depositor; i = inactive; ? = inconclusive; . = no result shown; [ ] = dose if it differs, or a comment. Unless noted, the call rests on the fitted dose curve; in most records, active means well fitted curve in the direction sought with a large enough effect; inconclusive means small, poorly fitted or top-dose-only effect, or another doubt; inactive means no such curve, though single readings can be large; an effect the other way counts as inactive or inconclusive.
SMILES,TRPML1 ag,TRPML1 inh,GLP1R cytotox,PTHR1 ag,TRHR agonist-1,TRHR enhancer-1,TRHR enhancer-2,TRHR agonist-2
CC(=N/O)/C(C)=N\NC(=O)c1ccccn1,0,0,-2%,0%,0,60*,1,0%
COc1ccc(CN2CCN(Cc3ccc(CO)o3)CC2CCO)cc1C (centres undefined),0,-2,1%,i,0,57*,-1,1%
CN1/C(=C/C=C(/C#N)C(N)=O)C(C)(C)c2ccccc21,5,15,-10%,-9%[57.5 µM],.,.,.,.
O=C(COC(=O)c1c2c(nc3ccccc13)/C(=C/c1cccc([N+](=O)[O-])c1)CCC2)NC1CCS(=O)(=O)C1 (centres undefined),0,-20,1%,-3%,1,42*,0,1%
c1ccc(-c2nc(NCC3CCCO3)c3oc4ccccc4c3n2)cc1 (centres undefined),2,33,5%,10%[57.5 µM],0,-14,.,.
COc1ccccc1NS(=O)(=O)c1cccc(C(=O)N/N=C/c2c(C)nn(-c3ccccc3)c2N2CCCC2)c1,1,-13,8%[1.53 µM],i,27,1,5,-1%
O=C(N/N=C/c1cc(Br)cc(Br)c1O)c1cccc(N2CCCC2=O)c1,3,23,-7%,-20%,7,8,.,.
O=S(=O)(c1ccc2ccccc2c1)N1CCCCC1,2,-14,3%,i,-1,-4,.,.
CC(C)CC(=O)c1c[nH]c(C(=O)NCc2cccs2)c1,-1,53,-3%,i,-1,44*,5,0%
CCN(CC)CCCN(Cc1cc2cc3c(cc2[nH]c1=O)OCO3)C(=O)Nc1ccccc1OC,2,-11,13%,-11%[57.5 µM],0,3,.,.
CC(=O)c1c(C)[nH]c(C(=O)Nc2cc(F)ccc2C)c1C,-1,26,-69%,-9%,-1,0,.,.
Cc1ccc(OCc2cc(C(=O)N(C)Cc3cnn(C)c3)no2)cc1C,-1,6,5%,i,.,.,.,.
COc1ccc(CCN2C(=O)c3[nH]nc(-c4ccccc4O)c3C2c2ccc(OC)cc2)cc1 (centres undefined),0,48,-19%,-35%,0,10,.,.
COc1ccc(NS(=O)(=O)c2ccc(N3CCCC3)c(NC(=S)Nc3ccc(SC(F)F)cc3)c2)cc1,1,4,5%,i,0,65*,2,-1%
COc1ccc(C(=O)NNC(=O)c2cccc(F)c2)cc1,0,1,-4%,-12%,0,45*,-1,1%
COc1ccc(C(C)(C)C)cc1NC(=O)c1ccc[n+]([O-])c1,-1,-1,8%,i,1,53*,8,1%
COc1ccc(-c2cn3cccnc3n2)cc1NC(=O)c1cc(OC)c(OC)c(OC)c1,1,-16,-25%,-2%,-1,-2,.,.
COc1ccc2c(c1)c1nnc(SC(C)C)nc1n2C,-1,.,.,.,.,.,.,.
Cn1c(O)c(/C=N/NC(=O)c2cc3ccccc3cc2O)c2ccccc21,19,19,37%,-20%,46*,3,0,13µM*
CC(=O)Nc1ccc2c(c1)nc(CCNC(=O)c1ccccc1)n2C,-1,17,-11%,i,-1,42*,14,-1%
COc1ccc(OC)c(/C=C/c2ccc3ccccc3[n+]2C)c1,0,.,.,.,.,.,.,.
CCC1(C)Cc2c(sc3c2c(=O)n(C)c2nnc(SCCc4ccccc4)n32)CO1 (centres undefined),0,-13,7%,-2%[57.5 µM],0,65*,-9,0%
O=C(NCC1CCCO1)c1ccc2c(=O)n(CCc3ccccc3)c(=O)[nH]c2c1 (centres undefined),0,-2,-16%,-21%,2,46*,0,2%
COc1ccc(NC(=O)C(C)N(c2ccccc2)S(C)(=O)=O)cc1 (centres undefined),-1,7,-9%,i,-1,5,.,.
Cc1cc(C(F)F)n2ncc(C(=O)N3CCc4ccccc4C3)c2n1,-1,50,-1%,-2%,0,0,.,.
SMILES,TRPML1 ag,TRPML1 inh,GLP1R cytotox,PTHR1 ag,TRHR agonist-1,TRHR enhancer-1,TRHR enhancer-2,TRHR agonist-2
Cc1ccc(N2CCN(C(=O)c3cc(C(=O)c4ccccc4C)c[nH]3)CC2)c(C)c1,5,3,-10%,-36%,-1,86*,1,0%
Cc1ccc(OCc2cc(C(=O)N(C)Cc3cnn(-c4ccccc4C)c3)no2)cn1,1,13,-3%,-16%,-1,43*,-6,0%
CC[N+](C)(C)c1ccc(/C=C/c2ccc3ccccc3n2)cc1,0,.,.,.,.,.,.,.
CCN(CC(=O)Nc1c(F)cccc1F)C(=O)c1cccc(S(=O)(=O)N2CCCCCC2)c1,0,-12,0%,i,0,42*,-3,1%
CC1CCC2C(=O)N(c3cccc(C(=O)Nc4ccc(F)cc4)c3)C(=O)C2C1 (centres undefined),0,-3,2%,-14%,0,57*,-1,2%
Cn1c(-c2cccc(F)c2)nc2c1c(=O)[nH]c(=O)n2Cc1ccccc1,0,0,-11%,-4%,0,49*,-3,-1%
CC1=CC(=C(C#N)c2nc3ccccc3s2)C=C(C)N1CC1CCCO1 (centres undefined),26,-24,90%,-10%,39*,5,?,18µM*
COc1ccc(NC(=O)c2cc(=O)c3ccccc3o2)cn1,0,13,-14%,-1%[57.5 µM],0,4,.,.
CC(C)c1ccc(NC(=O)CSc2nnc(-c3ccccc3)n2C)cc1,1,.,.,.,.,.,.,.
CCOC(=O)c1[nH]cnc1C(=O)Nc1ccc(Cl)cc1,3,14,15%,-23%,0,5,.,.
O=C(Cn1nc(C(=O)O)c2ccccc2c1=O)Nc1cc(C(F)(F)F)ccc1-n1cncn1,0,-9,4%,-2%,0,13,.,.
O=C(c1ccc2c(c1)OCO2)C1CCCN(C(=O)c2cnn(Cc3ccccc3)c2)C1 (centres undefined),0,2,-2%,-30%,-1,41*,-7,0%
Cc1ccccc1NS(=O)(=O)c1ccc2c3c(cccc13)C(=O)N2C,1,-2,53%,-30%,-1,61*,-9,0%
